In PubChem BioAssay (NCATS):
“And” between values parts separate entries of the source, which are not always exact repeats. Equal entries are not always repeated. Results filed as inconclusive are left out. The source made the active and inactive calls. Unless noted, the call rests on the fitted dose curve; in most records, active means well fitted curve in the direction sought with a large enough effect; inconclusive means small, poorly fitted or top-dose-only effect, or another doubt; inactive means no such curve, though single readings can be large; an effect the other way counts as inactive or inconclusive.

How the values were obtained:
[1] = Cellular Toxicity (caspase-3) HepG2 (AID 654);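 further: cells exposed to compound for 16 hours before reading; 0% = DMSO alone and 100% = caspase signal from 100 µM tamoxifen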
Method in brief: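 HepG2 cells (1500/well) were treated 16 h at 37 °C in complete medium, then caspase 3/7 activity was read by Caspase-Glo luminescence. Data were normalized to DMSO and 100 uM tamoxifen; AC50 came from Hill-equation fits of qHTS concentration-response.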

[2] = Cellular Toxicity (caspase-3) SK-N-SH (AID 661);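 further: 0% = DMSO basal and 100% = 10 µM staurosporine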
Method in brief: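 Human SK-N-SH neuroblastoma cells, 1500/well, were exposed to compounds for 16 hours at 37 °C. Caspase-Glo 3/7 luminescence was normalized to DMSO (basal) and 10 uM staurosporine (100%), and AC50 came from a Hill fit.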

[3] = Cellular Toxicity (caspase-3) Hek293 (AID 664); conditions: HEK293 caspase-3 activation, DMSO = 0%, 100 µM tamoxifen = 100%; at 92.2 µM (top of the series);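 further: cells exposed to compound for 16 h at 37 °C before readout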
Method in brief: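 HEK293 cells in complete medium treated 16 h at 37 °C, then Caspase-Glo 3/7 luminescence read after 20 min at room temperature. Normalized to DMSO and 100 uM tamoxifen; AC50 from Hill fit of concentration-response.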

[4] = Cellular Toxicity (caspase-3) N2a (AID 665);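 further: compound exposure lasted 16 h at 37 °C before readout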
Method in brief: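 Mouse N2a neuroblastoma cells, 1500 per well, treated 16 h at 37 °C in complete medium; caspase-3/7 activity by Caspase-Glo luminescence after 1 h. Normalized to DMSO and 10 uM staurosporine; AC50 from Hill fits.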

[5] = Cellular Toxicity (caspase-3) NIH 3T3 (AID 666);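 further: 0% = DMSO basal and 100% = 100 µM tamoxifen stimulation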
Method in brief: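 Mouse NIH 3T3 fibroblasts (1000/well) treated 16 h at 37 C; caspase-3/7 activity measured by Caspase-Glo 3/7 luminescence after 20 min. Normalized to DMSO and 100 uM tamoxifen; AC50 from Hill fits.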

[6] = Cellular Toxicity (caspase-3) Renal Proximal Tubule (AID 667);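 further: cells exposed to compound for 16 hours at 37 °C before detection; 0% = DMSO basal and 100% = 10 µM staurosporine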
Method in brief: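 Caspase-Glo 3/7 read-out, rat primary kidney proximal tubule cells. Compound exposure 16 h, 37 °C; detection after 1 h at RT. Activity scaled to DMSO and 10 uM staurosporine.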

[7] = MultiTox-Fluor Cytotoxicity Assay - LYMP1-003 - Dead Cells (AID 961);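 further: 0% = DMSO and 100% = tetraoctylammonium bromide; nearly all actives have a fitted effect of over 70% in size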
Method in brief: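 Human lymphoblastoid LYMP1-003 cells (2500/well) were treated with compounds for 16 hr at 37 C in complete medium. Dead-cell protease release was read by bis-AAF-R110 fluorescence (Ex/Em 485/520). AC50 came from Hill fits, normalized to DMSO and 15 uM tetraoctylammonium bromide.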

[8] = Cell Viability - LYMP2-003 (AID 965);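 further: cells exposed to compounds for 24 h before reading; 0% = DMSO only and full effect = 92 µM tetraoctylammonium bromide; nearly all actives have a fitted effect of over 50% in size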
Method in brief: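 qHTS, human lymphoblastoid line, 2500 cells/well, complete medium. 24 h drug, 37 C. ATP-based luminescent readout; Hill-fit AC50.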

[9] = Cell Viability - LYMP2-009 (AID 968);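 further: 0% = DMSO alone and the full-kill end = tetraoctylammonium bromide at 92 µM; nearly all actives have a fitted effect of over 55% in size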
[10] = Cell Viability - LYMP2-013 (AID 970);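 further: 0% = DMSO only and full inhibition = tetraoctylammonium bromide control; nearly all actives have a fitted effect of over 55% in size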
Method in brief: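 Human lymphoblastoid LYMP2-013 cells, 2500/well, treated 24 h at 37 C in complete medium; viability as intracellular ATP by CellTiter-Glo luminescence after 30 min. AC50 from Hill fits of qHTS concentration-response.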

[11] = Cell Viability - LYMP2-025 (AID 976);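 further: plate controls were DMSO only for no effect and tetraoctylammonium bromide control for full effect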
Method in brief: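 Human lymphoblastoid LYMP2-025 cells, 2500/well, exposed 24 h at 37 C in complete medium in 1536-well qHTS. Viability as cellular ATP by CellTiter-Glo luminescence; AC50 from Hill fits of concentration-response data.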

[12] = Cell Viability - LYMP2-006 (AID 978);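 further: cells exposed to compound for 24 hours; on the % scale 0 is the no-effect control and ±100 the full control effect; nearly all actives have a fitted effect of over 60% in size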
Method in brief: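 In this cytotoxicity screen, the human lymphoblastoid line grew in complete medium with test compounds for 24 hr at 37 C. Cellular ATP served as the viability signal.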

[13] = Cell Viability - LYMP2-007 (AID 979);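 further: cells exposed to compound for 24 h before reading; 0% = DMSO only and the negative end = 92 µM tetraoctylammonium bromide; nearly all actives have a fitted effect of over 60% in size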
Method in brief: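 Human lymphoblastoid LYMP2-007 cells (2500/well) preincubated 5 h at 37 C, then treated 24 h at 37 C in complete medium. Viability by CellTiter-Glo ATP luminescence after 30 min at room temperature; AC50 from Hill fits.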

[14] = Cell Viability - LYMP2-008 (AID 980); further: on the % scale 0 is the no-effect control and ±100 the full control effect; nearly all actives have a fitted effect of over 60% in size
Method in brief: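 LYMP2-008 lymphoblastoid cells (2500/well) plated 5 h, then treated 24 h at 37 C in complete medium. Viability read as intracellular ATP by CellTiter-Glo luminescence after 30 min at room temperature; AC50 from Hill fits.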

[15] = Cell Viability - LYMP1-002 - Assay at 24 hr (AID 993); further: on the % scale 0 is the no-effect control and ±100 the full control effect
Method in brief: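 Human lymphoblastoid LYMP1-002 cells (2500/well) treated 24 h at 37 °C; viability as intracellular ATP by CellTiter-Glo luminescence. Tetraoctylammonium bromide as positive control; AC50 from Hill-equation fits of qHTS concentration-response.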

[16] = qHTS Assay for Identification of Small Molecule Inducers of Hypoxia Response (AID 2120; active means well fitted curve in the direction sought with a large enough effect in the signal ratio, with a control signal flat, not every such curve was filed as active; the % refers to the signal ratio; further: 0% is about no effect)
Method in brief: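 HRE-bla ME-180 cells in Opti-MEM with 0.5% dialyzed FBS, pre-plated 4-5 h, then compound titration for 17 h at 37 degrees Celsius. CCF4 loaded 2.5 h at room temperature; 460/530 nm ratio gave %Activity and AC50 for induction.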

[17] = molecular target: Peroxisome proliferator-activated receptor alpha (Homo sapiens) (UniProt Q07869); test: qHTS assay for small molecule agonists of the peroxisome proliferator-activated receptor alpha (PPARalpha) signaling pathway (AID 651778); conditions: PathHunter PPARalpha complementation, chemiluminescence, 6 h; active compounds read high; further: % of control where 0% means no effect
Method in brief: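 Chemiluminescence from complemented enzyme reported PPARalpha activation in cells after 6 hr of compound treatment at 37 C. The detection reagent was incubated for 60 min at room temperature, and compounds were scored as agonists.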

[18] = qHTS assay for small molecule agonists of the antioxidant response element (ARE) signaling pathway measured by Nrf2-dependant transcriptional activity - cell viability counter screen (AID 720653; active means well fitted curve in the direction sought with a large enough effect in the repeat runs; an effect the other way counts as inactive or inconclusive; further: on the % scale 0 is the no-effect control and ±100 the full control effect); conditions: ARE-bla HepG2 viability, CellTiter-Glo ATP luminescence, 16 h; active compounds read low
Method in brief: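 Cytotoxicity counter screen: intracellular ATP quantified by CellTiter-Glo luminescence in the same ARE-bla HepG2 plates, after 16 h compound exposure and a 2 h beta-lactamase substrate step.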

[19] = qHTS assay for cell viability of HEK293 cells (AID 743288); conditions: ATP luminescence (CellTiter-Glo), 18 h, active compounds read low; further: on the % scale 0 is the no-effect control and ±100 the full control effect; nearly all actives have a fitted effect of over 50% in size
Method in brief: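 Luminescent ATP quantitation served as the viability read-out. Cells (parental HEK293, 2,000/well) received compounds after at least 5 h at 37 C and were exposed for 18 h before a 30 min room-temperature reagent step.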

[20] = qHTS assay for cell viability of the p53RE-bla HCT-116 cell line (AID 743292); further: on the % scale 0 is the no-effect control and ±100 the full control effect; nearly all actives have a fitted effect of over 55% in size
Method in brief: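 Quantitative high-throughput format: compounds in DMSO were pinned onto p53RE-bla HCT-116 cells (4,000/well) and incubated 16 h at 37 C. Total intracellular ATP, read by CellTiter-Glo luminescence, reflects viable cell number.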

Peroxisome proliferator-activated receptor alpha (Homo sapiens), sequence (Q07869 whole entry, looked up): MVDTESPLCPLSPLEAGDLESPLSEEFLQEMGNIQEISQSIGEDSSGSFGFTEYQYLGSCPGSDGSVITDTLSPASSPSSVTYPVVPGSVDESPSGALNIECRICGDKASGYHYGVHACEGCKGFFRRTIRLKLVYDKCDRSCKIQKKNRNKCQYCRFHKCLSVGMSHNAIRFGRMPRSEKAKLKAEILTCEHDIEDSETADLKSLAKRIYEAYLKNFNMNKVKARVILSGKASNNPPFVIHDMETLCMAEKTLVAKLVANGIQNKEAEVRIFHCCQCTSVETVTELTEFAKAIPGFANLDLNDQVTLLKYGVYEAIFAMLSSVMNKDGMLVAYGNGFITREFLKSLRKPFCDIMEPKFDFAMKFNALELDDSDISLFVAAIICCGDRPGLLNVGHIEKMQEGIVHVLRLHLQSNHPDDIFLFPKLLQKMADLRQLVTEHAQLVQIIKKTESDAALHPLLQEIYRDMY

O=C(O)CBr
inactive: outcome [1] | Potency [2] | caspase-3 activation [3] 2.72% | outcome [4] | Potency [5] | outcome [6] | Potency [7] | Potency [8] | Potency [9] | Potency [10] | Potency [11] | Potency [12] | Potency [13] | Potency [14] | Potency [15] | Potency [16] | max response [17] 2.06% | max response [18] 9.96% | max response [19] 6.1% | Potency [20]

Nc1ccc2ccccc2c1
inactive: outcome [1] | Potency [2] | caspase-3 activation [3] 2.15% | outcome [4] | Potency [5] | outcome [6] | Potency [7] | Potency [8] | Potency [9] | Potency [10] | Potency [11] | Potency [12] | Potency [13] | Potency [14] | Potency [15] | Potency [16] | max response [17] -2.41% | max response [18] -2.01% | max response [19] 3.26% | Potency [20]

Cl/C=C/CCl
inactive: outcome [1] | Potency [2] | caspase-3 activation [3] -1.73% | outcome [4] | Potency [5] | outcome [6] | Potency [7] | Potency [8] | Potency [9] | Potency [10] | Potency [11] | Potency [12] | Potency [13] | Potency [14] | Potency [15] | Potency [16] | max response [17] -3.36% | max response [18] -1.22% | max response [19] 2.26% | Potency [20]

CN(C)C(=O)Nc1cccc(C(F)(F)F)c1
inactive: outcome [1] | Potency [2] | caspase-3 activation [3] 0.171% | outcome [4] | Potency [5] | outcome [6] | Potency [7] | Potency [8] | Potency [9] | Potency [10] | Potency [11] | Potency [12] | Potency [13] | Potency [14] | Potency [15] | Potency [16] | max response [17] -1.29% and 0.409% | max response [18] -4.03% and 2.07% | max response [19] 3% and -3.2% | Potency [20]

Oc1ccc(Cl)c(Cl)c1
inactive: outcome [1] | Potency [2] | caspase-3 activation [3] 0.945% | outcome [4] | Potency [5] | outcome [6] | Potency [7] | Potency [8] | Potency [9] | Potency [10] | Potency [11] | Potency [12] | Potency [13] | Potency [14] | Potency [15] | Potency [16] | max response [17] -3.58% | max response [18] -2.38% | max response [19] 7.88% | Potency [20]

CC(C)CC(C)N (stereo not given)
inactive: outcome [1] | Potency [2] | caspase-3 activation [3] 1.99% | outcome [4] | Potency [5] | outcome [6] | Potency [7] | Potency [8] | Potency [9] | Potency [10] | Potency [11] | Potency [12] | Potency [13] | Potency [14] | Potency [15] | Potency [16] | max response [17] 1.79% | max response [18] 0.53% | max response [19] 1.65% | Potency [20]

CCOP(=S)(OCC)SCCSCC
inactive: outcome [1] | Potency [2] | caspase-3 activation [3] 0.951% | outcome [4] | Potency [5] | outcome [6] | Potency [7] | Potency [8] | Potency [9] | Potency [10] | Potency [11] | Potency [12] | Potency [13] | Potency [14] | Potency [15] | Potency [16] | max response [17] -1.85% and -0.372% | max response [18] -4.12% and 4.55% | max response [19] -9.57% and -7.92% | Potency [20]

BrCC(Br)C1CCC(Br)C(Br)C1 (stereo not given)
inactive: outcome [1] | Potency [2] | caspase-3 activation [3] 6.64% | outcome [4] | Potency [5] | outcome [6] | Potency [7] | Potency [8] | Potency [9] | Potency [10] | Potency [11] | Potency [12] | Potency [13] | Potency [14] | Potency [15] | Potency [16] | max response [17] 4.79% | max response [18] -1.58% | max response [19] 1.74% | Potency [20]

Oc1c(Cl)cccc1Cl
inactive: outcome [1] | Potency [2] | caspase-3 activation [3] 1.84% | outcome [4] | Potency [5] | outcome [6] | Potency [7] | Potency [8] | Potency [9] | Potency [10] | Potency [11] | Potency [12] | Potency [13] | Potency [14] | Potency [15] | Potency [16] | max response [17] -1.21% | max response [18] 9.38% | max response [19] -3.49% | Potency [20]

C=CCBr
inactive: outcome [1] | Potency [2] | caspase-3 activation [3] 1.99% | outcome [4] | Potency [5] | outcome [6] | Potency [7] | Potency [8] | Potency [9] | Potency [10] | Potency [11] | Potency [12] | Potency [13] | Potency [14] | Potency [15] | Potency [16] | max response [17] -4.55% | max response [18] -1.79% | max response [19] -2.53% | Potency [20]

Clc1cccc(Cl)c1
inactive: outcome [1] | Potency [2] | caspase-3 activation [3] 1.04% | outcome [4] | Potency [5] | outcome [6] | Potency [7] | Potency [8] | Potency [9] | Potency [10] | Potency [11] | Potency [12] | Potency [13] | Potency [14] | Potency [15] | Potency [16] | max response [17] -0.108% | max response [18] -2.71% | max response [19] -11.3% | Potency [20]

COc1c(C(C)(C)C)cc([N+](=O)[O-])c(C)c1[N+](=O)[O-]
inactive: outcome [1] | Potency [2] | caspase-3 activation [3] 1.65% | outcome [4] | Potency [5] | outcome [6] | Potency [7] | Potency [8] | Potency [9] | Potency [10] | Potency [11] | Potency [12] | Potency [13] | Potency [14] | Potency [15] | Potency [16] | max response [17] 1.79% | max response [18] 4.77% | max response [19] -7.25% | Potency [20]
